Data as given in PubChem BioAssay (NCATS).
Results filed as inconclusive are left out. A call without a number means that no potency is given here. Calls of active or inactive are those of the source. The call rests on the fitted dose curve; in most records, active means well fitted curve in the direction sought with a large enough effect; inconclusive means small, poorly fitted or top-dose-only effect, or another doubt; inactive means no such curve, though single readings can be large; an effect the other way counts as inactive or inconclusive.

Tests used:
[1] = molecular target: Calcium and integrin-binding protein 1 (Homo sapiens) (UniProt Q99828); assay: Primary qHTS for Identification of Calcium Integrin Binding Protein 1 (CIB1) Competitor (AID 1508620); settings: CIB1-GST / FITC-alphaIIb peptide fluorescence polarization; series mostly up to 57.7 µM;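 further: GST tagged CIB1 binding a fluorescein labelled alphaIIb integrin peptide tracer; top concentration of the series differs between compounds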
Chain of Calcium and integrin-binding protein 1 (Homo sapiens) (Q99828 whole entry, looked up): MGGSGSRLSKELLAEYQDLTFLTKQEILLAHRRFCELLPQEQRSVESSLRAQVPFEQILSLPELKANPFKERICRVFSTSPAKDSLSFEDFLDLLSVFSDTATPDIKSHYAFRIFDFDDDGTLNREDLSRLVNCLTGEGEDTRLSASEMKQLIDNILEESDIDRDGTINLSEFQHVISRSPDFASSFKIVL
In short: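 Fluorescence polarization competition: CIB1-GST (1 uM final) preincubated with compound 15 min at room temperature, then FITC-labeled alphaIIb peptide (100 nM final) added for another 15 min. Polarization read at Ex 480/Em 540.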

[2] = Primary qHTS for small molecule stabilizers of the endoplasmic reticulum resident proteome: Secreted ER Calcium Modulated Protein (SERCaMP) assay (AID 1508630); settings: SH-SY5Y GLuc-SERCaMP (Gaussia luciferase released on ER calcium loss) secretion, thapsigargin, luminescence; series mostly up to 38.4 µM; further: potency means the concentration at half of the fitted maximal effect
In short: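 The SH-SY5Y reporter protocol was run at 3 concentrations up to 38.3 uM (primary) or 11 concentrations (follow-up): 16 h compound, 100 nM thapsigargin for 4 h, then extracellular luciferase luminescence.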

| SMILES | outcome [1] | Potency [2] |
| --- | --- | --- |
| CC(=O)NC(C)c1ccc(Oc2ccc(OC(C)C)cc2)cc1 (configuration not stated) | inactive | inactive |
| COc1cc2nccc(Oc3ccc(NC(=O)NC4CC4)c(Cl)c3)c2cc1C(N)=O |  | inactive |
| CNCc1ccc(-c2[nH]c3cc(F)cc4c3c2CCNC4=O)cc1 | inactive | inactive |
| O=C(c1cc(Cc2n[nH]c(=O)c3ccccc23)ccc1F)N1CCN(C(=O)C2CC2)CC1 |  | inactive |
| CCOC(=O)N[C@@H]1CC[C@@H]2[C@@H](C1)C[C@H]1C(=O)O[C@H](C)[C@H]1[C@@H]2C=Cc1ccc(-c2cccc(F)c2)cn1 |  | inactive |
| Cn1cc(-c2ccc3nnc(C(F)(F)c4ccc5ncccc5c4)n3n2)cn1 | inactive | 14.9 µM (active) |
| OCCn1cc(-c2cnc3nnn(Cc4ccc5ncccc5c4)c3n2)cn1 | inactive | inactive |
| Cc1cnc(Nc2ccc(OCCN3CCCC3)cc2)nc1Nc1cccc(S(=O)(=O)NC(C)(C)C)c1 |  | inactive |
